About 2,100 (3.2%) of roughly 65,000 compounds showed an effect of 50% or more. The median lay at about -52%. The full list was thinned out, with strong results kept by preference.
Each molecule was assayed on Plasmodium falciparum (assay: Screen against P. falciparum Asexual Blood Stage (ABS), at 5uM). Conditions: tested at 5 uM.
Assay type: functional, Dd2

Row | Compound | INHIBITION [%]
1 | CC(C)(C)c1csc(CCNC(=O)[C@H](c2ccccc2)n2cnnn2)n1 | -92.7
2 | CN1CCN(c2ccccc2CNC(=O)CSC(F)(F)F)CC1 | 67.3
3 | CC(NC1(CNS(C)(=O)=O)CCCC1)c1ccccc1 (configuration not stated) | 68.9
4 | COC1CCN(CCNC(=O)NC(C)c2ccc(F)c(F)c2)CC1 (configuration not stated) | 45.9
5 | O=C(c1cc(-c2ccn(CC3CC3)n2)n2ccccc12)N1CCCO1 | -84.4
6 | CCn1ccnc1C1CCCN(c2nccc3ccccc23)C1 (configuration not stated) | 30.8
7 | Cc1cc(N2CCC(Cc3ncccn3)C2)ncn1 (configuration not stated) | -89.6
8 | COc1ccc(C(C)N(C)Cc2nc3c(cnn3C)c(=O)[nH]2)cc1 (configuration not stated) | 57.6
9 | CC1CCCCN1CCNC(=O)c1ccn(-c2ccc(F)cc2)n1 (configuration not stated) | 34.6
10 | CN(C)c1nc2c(c(N3CCc4ccccc4C3)n1)CCNC2 | 31.4
11 | CCCOc1ccc(CNc2cncc(-n3cccn3)n2)cc1 | -99.4
12 | COc1ccc(CN2CCC3(CCN(c4cccnc4)C3=O)C2)cc1 (configuration not stated) | -23.2
13 | NC(=O)CN1CCCC(c2nccnc2Oc2cccc(F)c2)C1 (configuration not stated) | -47.7
14 | CN1CCC2(Cc3ccccc3CN(C(=O)CCN)C2)C1 (configuration not stated) | -100
15 | Cc1cc(-c2cnc(N3CCNC(=O)C3)nc2-c2ccncc2)on1 | -43.2
16 | Cn1ccnc1CN1CCN(CCOc2cccc(C#N)c2)CC1 | -53.6
17 | NCC1CN(c2nc(-c3cccnc3)nc3c2CCNCC3)CCO1 (configuration not stated) | -84.9
18 | Cc1cnn(CC2CCCN2Cc2nnc(C3CC3)n2C)c1 (configuration not stated) | -100
19 | Cc1cc(C(=O)N2CCc3nc4sc(C)cc4c(=O)n3CC2)on1 | -73.5
20 | Cn1cncc1CN1CCCC1c1cncc(Oc2ccc(F)cc2)n1 (configuration not stated) | -32.7
21 | O=C(Cn1ccc(-c2ccccc2)n1)N1CCN(C(=O)C2CC2)CC1 | -54.1
22 | CN(C)CCOCc1nnc2n1CCN(Cc1ccc(F)cc1)CC2 | -137

Row | Compound | INHIBITION [%]
23 | c1ccc2oc(CCCN3CCCC3c3noc(C4CC4)n3)nc2c1 (configuration not stated) | -21.2
24 | O=C(NCCn1cccc1)C(c1ccccc1)N1CCCC1 (configuration not stated) | 54.4
25 | COc1cccc(C(NCc2ccc(SC)cc2)c2nccn2C)c1 (configuration not stated) | 65.5
26 | CC(C)C(=O)N1CCC2(CN(CC3CCCC3)C2)C1 | -67.5
27 | c1cnc(N2CC3(CCN(C4CCOCC4)CC3)c3ccccc32)nc1 | 64
28 | CC(O)CN(C(=O)NC1CC1)C(C)C (configuration not stated) | -10.2
29 | Cc1cnc(C(=O)N(CCN(C)C)Cc2ccc(Cl)cc2)cn1 | -35.7
30 | COc1cccc(C2CCCN2CCCNS(C)(=O)=O)c1 (configuration not stated) | -0.589
31 | CC(C)c1cc(C(=O)NCCc2nc(-c3cccnc3)n[nH]2)[nH]n1 | 14.9
32 | c1ncn(Cc2ccc(CNCc3ccc4c(c3)OCCO4)cc2)n1 | 0.0598
33 | COc1cccc(CN2CCCC(Nc3cccc(F)c3)C2)c1O (configuration not stated) | 67.3
34 | Cc1ccc(-c2nc(CCNC(=O)NC3CCC(O)CC3)co2)cc1 (configuration not stated) | -137
35 | O=C(Cn1nc(-c2ccc(F)cc2)oc1=O)NCc1ccc(F)cc1 | -11.2
36 | COc1c(CNCc2ccnc(N3CCCCC3)c2)c(C)nn1C | -15.8
37 | Cc1cccc(C(C(=O)N(C)Cc2cc(C)no2)N(C)C)c1 (configuration not stated) | 49.9
38 | COCC1(C(=O)N[C@H]2CN(c3ccnc(C)c3)C[C@@H]2C2CC2)CCC1 | -51.7
39 | CCN(CC)C1CCN(C(=O)c2cc(-n3cccn3)ccc2Cl)CC1 | 65.1
40 | COc1ccc(F)c(CN(CCCn2ccnc2)Cc2ccc(C)s2)c1 | 39.5
41 | N#Cc1ccc(N2CCCC3(CCC(=O)N3CC3CC3)CC2)nc1 (configuration not stated) | -26.4
42 | N#Cc1ccc(N2CCC3(CC2)CC(OCc2cccnc2)CO3)cc1 (configuration not stated) | -57.3
43 | c1ccc(-c2cc(CNCCCN3CCCCC3)c3nnnn3c2)cc1 | 65.4
44 | COc1ccc(CN2CCCC2c2cccc(F)c2)c(OC)c1OC (configuration not stated) | 60.2

Row | Compound | INHIBITION [%]
45 | Cc1cc(C(C)C(=O)N2CCCN(Cc3cscn3)CC2)c(C)o1 (configuration not stated) | -136
46 | Cc1ccc(N[C@@H]2CN(Cc3cc(C)on3)C[C@@H]3CCCO[C@@H]32)nn1 | -84.9
47 | COc1cccc(CN2CCCC2c2cccc(F)c2)c1OC (configuration not stated) | 55.4
48 | CCOc1cccc2c1OCC(=O)N(c1ccc3c(c1)OCCO3)C2 | -105
49 | CC(=O)N1CCN(C(=O)CN2CCCC2c2c(C)nn(C)c2C)CC1 (configuration not stated) | -90.6
50 | COc1cc(CNCCn2ccnc2)cc2c1OCO2 | -86.4
51 | Cc1nc[nH]c1CN1CCCC12CCN(c1nc3ccccc3s1)CC2 | 24.2
52 | CC(C)(C)OC(=O)NC1CCCN(Cc2cccs2)C1 (configuration not stated) | 25.8
53 | Cc1nn(CC(C)C)c(N(C)C)c1CNCc1cccc2c1OCO2 | 29.4
54 | Cc1nc(NS(=O)(=O)c2cccc(F)c2C)no1 | -25.8
55 | O=C(NC1CCC1)C1=NOC2(CCN(Cc3ccco3)C2)C1 (configuration not stated) | -31.3
56 | c1cc2c(cc1CSCc1noc(C3CC3)n1)OCCO2 | -17
57 | O=c1ccc2c([nH]1)CCC(NCc1ccc3c(c1)OCO3)C2 (configuration not stated) | -104
58 | Cc1ccc(CC(=O)N2CCOCC2c2c(C)n[nH]c2C)cc1 (configuration not stated) | -37.5
59 | Cc1ccc(NC2CCN(C(=O)COCC3CC3)CC2)nn1 | -61.2
60 | COc1cccc(CN2CCCCCC2c2cccs2)c1OC (configuration not stated) | -70.3
61 | c1ccc(CN2CCCC2)c(CNc2cncc3nnnn23)c1 | 61.4
62 | C=Cn1cc(CN2CCC(c3ncc(Cl)cc3S(C)(=O)=O)CC2)c(C)n1 | 14.8
63 | Cc1cnn(CC2CCN(CC(O)c3ccc(F)cc3)CC2)c1 (configuration not stated) | 29.3
64 | Cn1cc(C[C@H]2[C@H](O)CCN2C(=O)c2ccsc2)cn1 | -51.7
65 | Cc1ccc(CN(CCN(C)C)Cc2nc3ccccc3[nH]2)s1 | 61.2
66 | CC1(C(=O)NCc2cccc(C(F)(F)F)c2)CCOCC1 | -26.5

Row | Compound | INHIBITION [%]
67 | CCCN1CCC2(CC1)COc1ccccc1S(=O)(=O)N(CC1CC1)C2 | -32.6
68 | OCc1cc2ccccc2nc1N1CCCCC1 | -56.3
69 | CNS(=O)(=O)CCCN1CCCC1c1noc(C)n1 (configuration not stated) | -104
70 | Cc1cnc(CN(Cc2ccc(C#N)cc2F)C2CCN(C)C2)o1 (configuration not stated) | 12.5
71 | Cc1cnn(CCCOc2ccc3c(c2)OCO3)c1 | -30.8
72 | COC1CCN(c2ccc(NC(=O)C3CC3)cc2C(F)(F)F)CC1 | 7.84
73 | Cc1ccc2c(c1)C1(CCNCC1)CN2C(=O)C(C)C | 32.6
74 | Cc1nn(C)c(N(C)C)c1CNCC(O)COc1cccc(F)c1 (configuration not stated) | -0.711
75 | CN(C)C(=O)CNC(=O)c1ccc2ccc(N(C)CC3CC3)n2c1 | -73.5
76 | CCC1CN(CC(=O)NCCN2CCCC2)c2ccccc2S1 (configuration not stated) | 63.8
77 | COc1ccc(NS(=O)(=O)C=c2[nH]c(=O)n3cccc3c2=O)cc1Cl | -76.2
78 | O=C(NCCNC(=O)c1ccc(Br)cc1)c1ccc(O)cc1 | 30.3
79 | CC(C)Cc1ncc2c(n1)CN(c1cc(NCCO)nc(N)n1)C2 | -42.2
80 | CC(=O)N1CCN(C(=O)c2cc(C(C)C)no2)[C@H]2CS(=O)(=O)C[C@H]21 | -67
81 | O=C1OCCN1CC(=O)N1C[C@@H]2CC[C@H]1CN(Cc1cscn1)C2 | -150
82 | CN1CCOC(CNCc2ccccc2OCc2ccccn2)C1 (configuration not stated) | 67.7
83 | CN(C)CCN1CCN(Cc2cccc(C#N)c2)Cc2cccnc21 | 65.1
84 | CCS(=O)(=O)CC(=O)NCC1(c2c(F)cccc2F)CCCC1 | -90.7
85 | COc1cccc(CN2CCCCCC2c2cccc(C)c2)c1O (configuration not stated) | 57.5
86 | Cc1cnn(CC2CCCN2C(=O)Cc2cccs2)c1 (configuration not stated) | -35.5
87 | CN(C)c1ccccc1CN1CCCCC1CNS(C)(=O)=O (configuration not stated) | 60.5
88 | Cc1ccc([C@]2(O)CC[C@H]3CN(Cc4ccc(Cl)cc4Cl)C[C@H]32)nc1 | 66.6

Row | Compound | INHIBITION [%]
89 | CC1=N[C@@]2(CC[C@@H]3CN(Cc4ccccc4)C[C@@H]32)C(=O)N1CC1CC1 | 17.7
90 | CCN1CCC(CC(=O)NCc2nc(C)cc(C)n2)CC1 | -46.7
91 | CN(C)C[C@H]1OC[C@@H]2CCN(S(=O)(=O)c3ccc(F)cc3)C[C@@H]21 | 50.5
92 | COCC(=O)N1CCCC(COc2ccccc2C)C1 (configuration not stated) | -71
93 | Cc1cccc2nc(CNCc3cccc4c3OCCCO4)cn12 | 47.8
94 | COc1cc2c(cc1CN1C[C@@H](CN3CCOCC3)[C@@H](CO)C1)CCC2 | 21.7
95 | Cn1cccc1C(=O)NCc1ccnc(C2CCCOC2)n1 (configuration not stated) | -162
96 | Cc1nn(C)c(C)c1NC(=O)c1cccc(CN2CC[C@H](O)C2)c1 | -133
97 | O=S(=O)(c1ccccc1)N1CCC2(CCCN2CC2CCCC2)C1 (configuration not stated) | 48
98 | Cc1csc(Nc2cc(C3CN(C(C)C)C3)nc(C)n2)n1 | -3.32
99 | Cc1cc(C[C@@H]2CCC[C@H]2NCc2c[nH]nc2-c2ccccc2)on1 | 57.4
100 | Cc1cccc(CC(=O)N2CCOCC2c2c(C)n[nH]c2C)c1 (configuration not stated) | -75.3
101 | COc1cc(OC)nc(N2CCCC(c3nccn3CCN(C)C)C2)n1 (configuration not stated) | -23.1
102 | CC(C)CNC(=O)c1nc(COc2ccc3c(c2)OCO3)no1 | -58.7
103 | CCn1c(=O)c2sccc2n(CC(=O)Nc2cccc(Cl)c2)c1=O | -40
104 | Cc1ccccc1SC1CCN(C(=O)CCCS(N)(=O)=O)CC1 | -124
105 | Cc1cc(CN(C)C(=O)Nc2ccccc2C)no1 | -85.5
106 | CCN1CC(CN(C)Cc2nc(-c3cccc(C)c3)oc2C)CC1=O (configuration not stated) | -142
107 | N#Cc1cc(C#N)c(SCC(=O)Nc2ccc(F)cc2)nc1N | 67.3
